Records with an inconclusive call do not appear. Active and inactive are the calls of the source. Calls follow the shape of the dose curve; as a rule, active = well fitted curve in the direction sought with a large enough effect; inconclusive = small, poorly fitted or top-dose-only effect, or another doubt; inactive = no such curve, though single readings can be large; an effect the other way counts as inactive or inconclusive.
Key:
[1] = system: MKL-1; assay: qHTS assay to identify novel small-molecules to repurpose for Merkel cell carcinoma treatment (AID 1296009); conditions: MCC and control cell lines, CellTiter-Glo viability, 72 h; series mostly up to 46 µM; also: nearly all actives have a fitted effect of over 60% in size
How it was run: (§1)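 Cell viability measured by CellTiter-Glo following 72 hr compound treatment at 37 degree celsius, with NPC and MIPE libraries tested in 8- and 11-point concentration series.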

[2] = system: MKL-2; assay: as above; conditions: MCC and control cell lines, CellTiter-Glo viability, 72 h; series mostly up to 46 µM
How it was run: as §1

[3] = system: UISO; assay: as above; conditions: MCC and control cell lines, CellTiter-Glo viability, 72 h; series mostly up to 46 µM
How it was run: as §1

[4] = system: WaGa; assay: as above; conditions: MCC and control cell lines, CellTiter-Glo viability, 72 h; series mostly up to 46 µM
How it was run: as §1

[5] = system: C33A; assay: Primary qHTS to identify gynecologic anti-cancer compounds using libraries of approved drugs and bioactive compounds (AID 1345084); conditions: Gynecologic cancer cell panel viability, ATPlite luminescence, 48 h; series mostly up to 57.5 µM; also: nearly all actives have a fitted effect of over 55% in size
How it was run: (§2)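 Cytotoxicity screen measuring ATP content by luciferase luminescence. Each compound is applied at five concentrations for 48 h at 37 C with 5% CO2.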

[6] = system: CAOV3; assay: as above; conditions: Gynecologic cancer cell panel viability, ATPlite luminescence, 48 h; series mostly up to 57.5 µM
How it was run: as §2

[7] = system: CASKI; assay: as above; conditions: Gynecologic cancer cell panel viability, ATPlite luminescence, 48 h; series mostly up to 57.5 µM
How it was run: as §2

[8] = system: Es-2; assay: as above; conditions: Gynecologic cancer cell panel viability, ATPlite luminescence, 48 h; series mostly up to 57.5 µM
How it was run: as §2

[9] = system: HeLa; assay: as above; conditions: Gynecologic cancer cell panel viability, ATPlite luminescence, 48 h; series mostly up to 57.5 µM
How it was run: as §2

[10] = system: NIH3T3; assay: qHTS assay to identify novel small-molecules to repurpose for Merkel cell carcinoma treatment (AID 1296009); conditions: MCC and control cell lines, CellTiter-Glo viability, 72 h; at 44.8 µM (top of the series); also: nearly all actives have a fitted effect of over 60% in size
How it was run: as §1
% is scaled to controls: 0 for no effect and ±100 for the full control effect.

O=S(=O)(O)c1ccc(O)cc1
inactive: Potency [1] | Potency [2] | Potency [3] | Potency [4] | Potency [5] | Potency [6] | Potency [7] | Potency [8] | Potency [9]

Cn1c(=O)c2[nH]c(Br)nc2n(C)c1=O
inactive: Potency [1] | Potency [2] | Potency [3] | Potency [4] | Potency [5] | Potency [6] | Potency [7] | Potency [8] | Potency [9]

CN(C)CCOC(c1ccc(Cl)cc1)c1ccccn1 (configuration not stated)
inactive: Potency [1] | Potency [2] | Potency [3] | Potency [4]

CC(C)Cn1cnc2c1c(=O)n(C)c(=O)n2C
inactive: Potency [1] | Potency [2] | Potency [3] | Potency [4] | Potency [5] | Potency [6] | Potency [7] | Potency [8]

COc1ccc(-c2cc(C(F)F)nn2-c2ccc(S(N)(=O)=O)cc2)cc1F
inactive: Potency [1] | Potency [2] | Potency [3] | Potency [4] | Potency [5] | Potency [6] | Potency [7] | Potency [8] | Potency [9]

O=C(O)C1(C(=O)O)CCC1.[NH2-].[NH2-].[Pt+2]
inactive: Potency [1] | Potency [2] | Potency [3] | Potency [4] | Potency [5] | Potency [6] | Potency [7] | Potency [8] | Potency [9]

O=C(O)Cc1csc(-c2ccc(Cl)cc2)n1
inactive: Potency [1] | Potency [2] | Potency [3] | Potency [4] | Potency [5] | Potency [6] | Potency [7] | Potency [8] | Potency [9]

CCCCNC(=O)NS(=O)(=O)c1ccc(N)cc1
inactive: Potency [1] | Potency [2] | Potency [3] | Potency [4] | Potency [5] | Potency [6] | Potency [7] | Potency [8] | Potency [9]

CCOc1cc(OCC)c(C(=O)CCC(=O)O)cc1OCC
inactive: Potency [1] | Potency [2] | outcome [10] | Potency [3] | Potency [4] | Potency [5] | Potency [6] | Potency [7] | Potency [8] | Potency [9]

NCc1ccccc1Sc1ccccc1CO
inactive: Potency [1] | Potency [2] | outcome [10] | Potency [3] | Potency [5] | Potency [6] | Potency [7] | Potency [8] | Potency [9]

CC1(COc2ccc(CC3SC(=O)NC3=O)cc2)CCCCC1 (configuration not stated)
inactive: Potency [1] | Potency [2] | outcome [10] | Potency [5] | Potency [6] | Potency [7] | Potency [8] | Potency [9]

Cl/C(=C\n1cncn1)c1ccc(Cl)cc1Cl
inactive: Potency [1] | Potency [2] | Potency [3] | Potency [4] | Potency [5] | Potency [6] | Potency [7] | Potency [8]

CC(C)CCCC(C)N (configuration not stated)
inactive: Potency [1] | Potency [2] | outcome [10] | Potency [3] | Potency [4] | Potency [5] | Potency [6] | Potency [7] | Potency [8] | Potency [9]

CCNC(=O)NCc1cccc(Cl)c1
inactive: Potency [1] | Potency [2] | Potency [3] | Potency [4] | Potency [5] | Potency [6] | Potency [7] | Potency [8] | Potency [9]

CC(=O)NO
inactive: Potency [1] | Potency [2] | Potency [3] | Potency [4] | Potency [5] | Potency [6] | Potency [7] | Potency [8] | Potency [9]

C=C[C@H]1CN2CC[C@H]1C[C@@H]2[C@@H](O)c1ccnc2ccc(OC)cc12
inactive: Potency [1] | Potency [2] | Potency [3] | Potency [4] | Potency [5] | Potency [6] | Potency [7] | Potency [8] | Potency [9]

CC(C)Cc1ccc(CC(=O)O)cc1
inactive: Potency [1] | Potency [2] | Potency [3] | Potency [4] | Potency [5] | Potency [6] | Potency [7] | Potency [8] | Potency [9]

Cc1cccc(C)c1NC(=O)CN1CCCC1
inactive: Potency [1] | Potency [2] | Potency [3] | Potency [4] | Potency [5] | Potency [6] | Potency [7] | Potency [8] | Potency [9]

N=C(N)N1CCc2ccccc2C1
inactive: activity change, negative = cytotoxicity [1] -2.59% [at 4.84 µM] | activity change, negative = cytotoxicity [2] -8.08% [at 4.84 µM] | activity change, negative = cytotoxicity [3] -8.38% [at 4.84 µM] | activity change, negative = cytotoxicity [4] -9.27% [at 4.84 µM] | activity change, negative = cytotoxicity [5] -2.35% [at 6.55 µM] | activity change, negative = cytotoxicity [6] 8.37% [at 6.55 µM] | activity change, negative = cytotoxicity [7] -9.81% [at 6.55 µM] | activity change, negative = cytotoxicity [8] -6.19% [at 6.55 µM] | activity change, negative = cytotoxicity [9] -13.2% [at 6.55 µM]

O=C(Nc1ccc([N+](=O)[O-])cc1)Nc1ccc([N+](=O)[O-])cc1
inactive: Potency [1] | Potency [2] | Potency [3] | Potency [4] | Potency [5] | Potency [6] | Potency [7] | Potency [8] | Potency [9]

CC(=O)NC(=O)c1ccccc1O
inactive: Potency [1] | Potency [2] | Potency [3] | Potency [4] | Potency [5] | Potency [6] | Potency [7] | Potency [8] | Potency [9]

O=C(O)c1ccc(S(=O)(=O)N(Cl)Cl)cc1
inactive: Potency [1] | Potency [2] | Potency [3] | Potency [4] | Potency [5] | Potency [6] | Potency [7] | Potency [8] | Potency [9]

— PubChem BioAssay (NCATS)
